Screening results from PubChem BioAssay.
Most compounds without a hit are left out; they make up all but 15% or so of the library.
DT40 TDP1 no CPT: qHTS for Inhibitors of human tyrosyl-DNA phosphodiesterase 1 (TDP1): qHTS in cells in absence of CPT; DT40 Tdp1-/- hTDP1 cells, no CPT, ATP luminescence, 48 h; Potency, µM (titrated, usually from 46.2 µM), without a hit: top-dose activity change, negative = growth inhibition, usual class: inhibitors; hit rate 15% among 420,000; further: nearly all actives have a fitted effect of over 55% in size
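Chicken DT40 Tdp1-/- cells stably complemented with human TDP1 were seeded at 400 cells/well with DMSO in place of 20 nM camptothecin. After compound pinning, cells grew at least 48 hr at 37 °C; viability read by CellTiter-Glo luminescence.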
ELG1 DNA repair: inhibitors of ELG1-dependent DNA repair in HEK293T cells | HEK293T ELG1-luciferase reporter, luminescence, 16 h; DNA damage induced by 5-fluorouridine | Potency, µM (doses to about 46.1 µM), for the others: at the highest dose activity change, negative = inhibition, actives largely listed as inhibitors | hit rate 2.3% among 330,000; further: nearly all actives have a fitted effect of over 55% in size
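Luminescence from the luciferase reporter, measured 30 min after ONE-Glo reagent at room temperature, was the read-out. Beforehand, 2,000 cells per well were exposed for 16 hr at 37 °C to 5-fluorouridine together with compound or vehicle.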
VP16 counter: counter-screen for ROR gamma inhibitors: Gal4-VP16 reporter | Potency, µM (highest dose often 53.6 µM), without a hit: at the top dose activity, negative = inhibition, actives largely listed as inhibitors | Drosophila S2 Gal4-VP16 UAS-luciferase, luminescence, 20 h | hit rate 3.5% among 310,000;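 further: Gal4-VP16 expression switched on by copper sulfate through the metallothionein promoter; nearly all actives have a fitted effect of over 50% in size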
12-LOX inh: ALOX12 (human) lipoxygenase inhibition; Potency, µM (highest dose often 108 µM), without a hit: at the top dose activity change, negative = inhibition, hits mostly inhibitors; P18054; purified 12hLO, xylenol orange hydroperoxide absorbance; hit rate 1.1% among 580,000
Target sequence (P18054 whole entry, looked up): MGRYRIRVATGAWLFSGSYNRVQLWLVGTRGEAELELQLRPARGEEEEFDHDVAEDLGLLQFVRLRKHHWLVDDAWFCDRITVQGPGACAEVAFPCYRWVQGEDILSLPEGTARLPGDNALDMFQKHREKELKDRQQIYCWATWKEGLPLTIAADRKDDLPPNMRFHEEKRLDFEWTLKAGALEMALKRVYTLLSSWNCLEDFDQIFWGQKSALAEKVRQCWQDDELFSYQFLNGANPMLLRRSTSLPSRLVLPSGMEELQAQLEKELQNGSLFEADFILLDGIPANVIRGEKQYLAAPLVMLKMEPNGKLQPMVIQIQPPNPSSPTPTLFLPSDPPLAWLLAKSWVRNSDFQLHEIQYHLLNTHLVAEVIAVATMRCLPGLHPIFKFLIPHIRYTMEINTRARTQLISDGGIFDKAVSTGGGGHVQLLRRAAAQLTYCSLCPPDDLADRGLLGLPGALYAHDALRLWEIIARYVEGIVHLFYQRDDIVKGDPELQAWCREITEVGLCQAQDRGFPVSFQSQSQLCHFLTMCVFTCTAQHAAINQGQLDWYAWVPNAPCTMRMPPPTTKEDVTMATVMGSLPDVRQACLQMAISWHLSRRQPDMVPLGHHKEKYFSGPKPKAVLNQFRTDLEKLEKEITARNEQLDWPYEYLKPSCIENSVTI
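Hydroperoxide product was detected by ferrous iron/xylenol orange as the 573 to 405 nm absorbance ratio. Arachidonic acid at 40 uM (final) was turned over for 30 min at room temperature by 150 nM human 12hLO, pH 7.0 Hepes buffer, after 15 min compound preincubation.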
RORg inh: blocks mouse ROR gamma transcriptional activity; Drosophila S2 Gal4-RORgamma UAS-luciferase reporter, 20 h; Potency, µM (doses to about 53.6 µM), without a hit: at the top dose activity change, negative = inhibition, hits mostly inhibitors; P51450; hit rate 5.4% among 310,000; further: nearly all actives have a fitted effect of over 60% in size
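Compounds are pin-transferred onto Drosophila Schneider cells expressing a copper-inducible Gal4–ROR gamma transactivation domain fusion. After 1 hr, copper sulfate is added to 700 uM final; luciferase is read 20 hr later.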
DT40 TDP1 CPT: DT40-hTDP1 cell growth loss with CPT. hit rate 12% among 420,000. Potency, µM (series often up to 46.2 µM), for inactives: top-dose activity change, negative = growth inhibition, hits mostly inhibitors. chicken DT40 Tdp1-/-;hTDP1 cells + 20 nM CPT, ATP luminescence, 48 h. AID 686979; further: nearly all actives have a fitted effect of over 55% in size
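Chicken DT40 Tdp1-/- cells complemented with human TDP1, 400 cells/well, exposed to compounds plus 20 nM camptothecin for at least 48 h at 37 C; viability read as ATP content by CellTiter-Glo luminescence.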
* hit, by the source's call; [ ] = another dose, or the depositor's remark. The call rests on the fitted dose curve; in most records, active means well fitted curve in the direction sought with a large enough effect; inconclusive means small, poorly fitted or top-dose-only effect, or another doubt; inactive means no such curve, though single readings can be large; an effect the other way counts as inactive or inconclusive. On the % scale 0 is the no-effect control and ±100 the full control effect; potency means the concentration at half of the fitted maximal effect.

What do the screens show for `Cc1cccnc1CNC(=O)C1(C)CCCN1CC(C)C` (configuration not stated)?
DT40 TDP1 no CPT: 15µM*; 12-LOX inh: 5%; DT40 TDP1 CPT: 15µM*

Results for Cc1noc(-c2ccc3c(c2)OCO3)c1C(=O)NCc1ccccc1 ?
12-LOX inh: 1%

Results for COc1ccc(CNC(=O)Cn2c(=O)nc(-c3ccccc3)c3ccccc32)cc1OC ?
DT40 TDP1 no CPT: 16µM*; 12-LOX inh: -20%; DT40 TDP1 CPT: inconclusive

Results for NNC(=S)NC1CC2CC1C1C=CCC21 (configuration not stated) ?
DT40 TDP1 no CPT: inconclusive; ELG1 DNA repair: 18%; VP16 counter: 2.8µM*; 12-LOX inh: -10%; RORg inh: 0.45µM*; DT40 TDP1 CPT: 9.2µM*

How did Cc1ccc(CNc2ccc3c(c2)ncn3C(C)C)cc1 do in these assays?
DT40 TDP1 no CPT: 13µM*; ELG1 DNA repair: inconclusive; VP16 counter: -7%; 12-LOX inh: 31%; RORg inh: 5µM*; DT40 TDP1 CPT: 12µM*

Results for Cc1ccc2c(c1)c(=O)c1ccccc1n2CCCC(=O)Nc1ccc(Cl)cc1C ?
DT40 TDP1 no CPT: inconclusive; 12-LOX inh: -7%; DT40 TDP1 CPT: inconclusive

Results for Nc1nc(=S)c2[nH]cnc2[nH]1 ?
DT40 TDP1 no CPT: 1.8µM*; ELG1 DNA repair: 4%; VP16 counter: -1%; 12-LOX inh: inconclusive; RORg inh: 0%; DT40 TDP1 CPT: 2.6µM*

How did CCOCCOc1cccc(C(=O)N2C[C@H](C3CC3)[C@@H](N)C2)c1 do in these assays?
12-LOX inh: 41%

Results for O=C(CCC(=O)c1ccc2c(c1)CCC2)NC1CCCCC1 ?
12-LOX inh: -6%

Results for Cc1ccccc1-c1cc(C(=O)Nc2sc(C(=O)OC(C)C)c(C)c2C#N)c2ccccc2n1 ?
DT40 TDP1 no CPT: 21µM*; ELG1 DNA repair: 23µM*; VP16 counter: inconclusive; 12-LOX inh: 0%; RORg inh: inconclusive; DT40 TDP1 CPT: 23µM*

Results for COc1ccc2c(c1)c(CC(=O)OCC(=O)N(C)C)c(C)n2C(=O)c1ccc(Cl)cc1 ?
DT40 TDP1 no CPT: -14%; ELG1 DNA repair: -15%; VP16 counter: 15%; 12-LOX inh: -22%; RORg inh: -8%; DT40 TDP1 CPT: 7%

Results for CCCc1cc(=O)n2c(C(=O)Nc3ccccc3)c(C(=O)Nc3cccc(C)c3C)sc2n1 ?
12-LOX inh: -9%

What do the screens show for `Cc1ccc(NC(=O)CCc2c(C)c3ccc(C)cc3oc2=O)cc1`?
12-LOX inh: -28%

Results for Cc1ccc(S(=O)(=O)N2CCC(C(=O)NCC3CCCCC3)CC2)cc1 ?
DT40 TDP1 no CPT: 1%; ELG1 DNA repair: -17%; VP16 counter: 16%; 12-LOX inh: inconclusive; RORg inh: 41%; DT40 TDP1 CPT: -2%

Results for COc1coc(C(O)CN)cc1=O (configuration not stated) ?
DT40 TDP1 no CPT: -4%; ELG1 DNA repair: 2%; VP16 counter: 1%; 12-LOX inh: 4%; RORg inh: 45%; DT40 TDP1 CPT: -7%

Results for CCc1cc(C(c2ccc(F)cc2)N2CCN(CC)CC2)c(NC(=O)c2ccco2)s1 (configuration not stated) ?
12-LOX inh: 10µM*

Results for C=CC[C@H](CC(=O)N(CCO)Cc1ccccc1)C(=O)NCCOC(=O)[C@@H](CC=C)CC(=O)OC(C)(C)C ?
DT40 TDP1 no CPT: inconclusive; ELG1 DNA repair: -5%; 12-LOX inh: -2%; DT40 TDP1 CPT: 23µM*

What do the screens show for `Cc1ccc(NC(=O)CSC2=Nc3ccccc3C3CC=NN23)c(C)c1` (configuration not stated)?
DT40 TDP1 no CPT: 21µM*; ELG1 DNA repair: inconclusive; VP16 counter: inconclusive; 12-LOX inh: inconclusive; RORg inh: -11%; DT40 TDP1 CPT: 21µM*

How did Cc1ccc(Cl)cc1N1CCN(C(=O)C2CCCN(S(=O)(=O)c3cnc[nH]3)C2)CC1 (configuration not stated) do in these assays?
DT40 TDP1 no CPT: 23µM*; ELG1 DNA repair: -8%; VP16 counter: -5%; 12-LOX inh: 20%; RORg inh: 8%; DT40 TDP1 CPT: 15µM*

What do the screens show for `Cc1sc2ccccc2[n+]1CCCCBr`?
DT40 TDP1 no CPT: 5.6µM*; DT40 TDP1 CPT: 4µM*

What do the screens show for `COc1cc(/C=C/C(=O)OCC(=O)OC2CC(C)CCC2C(C)C)cc(OC)c1OC` (configuration not stated)?
12-LOX inh: 34%

What do the screens show for `Cc1ccc(-c2nc(C(=O)NCC3CCCO3)cc3c2[nH]c2ccccc23)cc1` (configuration not stated)?
DT40 TDP1 no CPT: 1.8µM*; ELG1 DNA repair: inconclusive; VP16 counter: -8%; 12-LOX inh: 18%; RORg inh: 46%; DT40 TDP1 CPT: 2.3µM*

How did CCC(c1cccs1)N1C(=O)[C@H]2CN(S(=O)(=O)c3cc(C)ccc3C)C[C@H]2C1=O (some centres not stated) do in these assays?
12-LOX inh: 1%

Results for C/C(CC(=O)Nc1ccc([N+](=O)[O-])cc1)=N\NC(=O)c1ccccc1O ?
DT40 TDP1 no CPT: -11%; ELG1 DNA repair: -1%; VP16 counter: 16µM*; 12-LOX inh: 0%; RORg inh: 11µM*; DT40 TDP1 CPT: 3%

What do the screens show for `CCc1ccc(C(=O)N(Cc2ccccn2)C2CC2)s1`?
12-LOX inh: 33%

Results for CCN1CCN(CCNC(=O)c2ccc(/C=C3\Sc4ccccc4N(Cc4ccccc4F)C3=O)cc2)CC1 ?
DT40 TDP1 no CPT: inconclusive; ELG1 DNA repair: -2%; VP16 counter: inconclusive; 12-LOX inh: inconclusive; RORg inh: inconclusive; DT40 TDP1 CPT: inconclusive

How did Cc1ccc(Cn2c(CN3CCN(c4ccccc4)CC3)nc3c2c(=O)n(C)c(=O)n3C)cc1 do in these assays?
12-LOX inh: -25%

Results for O=S(=O)(Cc1cc(N2CCOCC2)nc(-c2ccccn2)n1)c1ccccc1 ?
DT40 TDP1 no CPT: 18µM*; ELG1 DNA repair: 3%; VP16 counter: -19%; 12-LOX inh: -2%; RORg inh: 16µM*; DT40 TDP1 CPT: 10µM*
